Reference: ChEMBL document CHEMBL3988442, “University of Dundee, Small-Polar-MMV Screening Library” (2021)
For some assays here: Measured potencies and affinities stand elsewhere.

Columns and labels:
Parameters in all cases: scale not given: direction of the effect not stated beside the values
[1] = molecular target: Protein translocase subunit SecA (Escherichia coli (strain K12)) (UniProt P10408); test: Assay to Identify E. coli SecA ATPase Inhibitors; format: functional; details: 30 µM
[2] = molecular target: T1, Ubiquitin-activating enzyme e1, putative (Leishmania donovani (strain BPK282A1)) (UniProt E9BSI1); test: Leishmania donovani Ubiquitin Activating Enzyme (LdE1); format: functional; details: 30 µM
T1 sequence (whole entry): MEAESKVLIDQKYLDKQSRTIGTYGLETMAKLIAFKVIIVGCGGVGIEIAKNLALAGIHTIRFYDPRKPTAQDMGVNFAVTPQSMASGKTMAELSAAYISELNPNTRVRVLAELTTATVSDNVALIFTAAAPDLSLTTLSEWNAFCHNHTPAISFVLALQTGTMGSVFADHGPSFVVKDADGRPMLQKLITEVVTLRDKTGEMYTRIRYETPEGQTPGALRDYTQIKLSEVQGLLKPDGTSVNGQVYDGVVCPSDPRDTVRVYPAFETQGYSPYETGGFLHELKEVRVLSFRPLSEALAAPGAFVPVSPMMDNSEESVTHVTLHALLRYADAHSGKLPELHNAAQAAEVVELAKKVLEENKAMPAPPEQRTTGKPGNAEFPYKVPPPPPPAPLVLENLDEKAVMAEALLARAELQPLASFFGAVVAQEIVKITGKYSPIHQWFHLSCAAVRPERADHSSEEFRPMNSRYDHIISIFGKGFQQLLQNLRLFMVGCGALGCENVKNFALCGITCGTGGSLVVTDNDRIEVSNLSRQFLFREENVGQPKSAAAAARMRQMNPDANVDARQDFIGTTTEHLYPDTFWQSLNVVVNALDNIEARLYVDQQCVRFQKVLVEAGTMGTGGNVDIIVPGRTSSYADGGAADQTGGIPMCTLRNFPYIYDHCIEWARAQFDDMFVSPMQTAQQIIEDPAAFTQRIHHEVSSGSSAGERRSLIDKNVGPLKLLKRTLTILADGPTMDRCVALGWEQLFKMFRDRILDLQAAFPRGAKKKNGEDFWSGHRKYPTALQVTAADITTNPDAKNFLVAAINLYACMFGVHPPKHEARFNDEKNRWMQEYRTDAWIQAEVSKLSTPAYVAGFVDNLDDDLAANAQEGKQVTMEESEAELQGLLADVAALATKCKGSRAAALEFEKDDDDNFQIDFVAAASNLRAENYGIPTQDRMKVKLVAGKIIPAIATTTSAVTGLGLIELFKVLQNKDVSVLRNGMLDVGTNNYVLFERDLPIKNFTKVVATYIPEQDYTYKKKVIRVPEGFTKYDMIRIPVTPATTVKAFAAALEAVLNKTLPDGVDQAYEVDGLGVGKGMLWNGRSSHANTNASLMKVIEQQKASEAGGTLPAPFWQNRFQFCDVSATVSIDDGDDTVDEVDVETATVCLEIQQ

[3] = molecular target: AMP-activated protein kinase, AMPK (Homo sapiens) (UniProt P54646+O43741+P54619+Q9UGJ0+Q9Y478+Q13131+Q9UGI9); test: AMP-dependent Kinase enzyme assay. An in vitro enzyme assay that detects ADP turnover that is directly proportional to AMPK activity. This uses naive AMPK that is activated during the assay with MK-8722; format: functional; details: 30 µM
[4] = molecular target: Sialic acid-binding Ig-like lectin 9 (Homo sapiens) (UniProt Q9Y336); test: Hs-Siglec9 ALPHAscreen SOP 20170721; details: 10 µM
[5] = system: Trypanosoma cruzi; test: Trypanosoma cruzi phosphomannomutase and mannose-1-phosphate guanylyltransferase assay; format: functional; details: 10 µM
[6] = molecular target: T2, Arginase-2, mitochondrial (Homo sapiens) (UniProt P78540); test: in vitro enzyme assay to detect the production of urea directly proportional to the activity of Arginase II; format: functional; details: 33.3 µM; note: in the data most compounds retested in dose-response had high values
T2 sequence (whole entry): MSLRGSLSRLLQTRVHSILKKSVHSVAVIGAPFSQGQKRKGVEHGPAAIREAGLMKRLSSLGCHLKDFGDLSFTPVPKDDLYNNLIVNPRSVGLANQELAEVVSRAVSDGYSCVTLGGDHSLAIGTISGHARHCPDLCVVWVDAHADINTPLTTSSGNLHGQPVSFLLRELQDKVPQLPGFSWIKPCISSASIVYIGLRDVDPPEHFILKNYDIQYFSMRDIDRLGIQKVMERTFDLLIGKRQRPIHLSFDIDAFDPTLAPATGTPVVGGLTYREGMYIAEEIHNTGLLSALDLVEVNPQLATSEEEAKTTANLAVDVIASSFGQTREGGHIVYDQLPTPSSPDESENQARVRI

[7] = molecular target: T3, Proteasome subunit beta (Trypanosoma cruzi) (UniProt O96673); test: Trypanosoma cruzi proteasome chymotrypsin-like activity (TcProtChymo) assay.; note: in the data most compounds retested in dose-response had high values; format: functional; details: 9.37 µM
T3 sequence (whole entry): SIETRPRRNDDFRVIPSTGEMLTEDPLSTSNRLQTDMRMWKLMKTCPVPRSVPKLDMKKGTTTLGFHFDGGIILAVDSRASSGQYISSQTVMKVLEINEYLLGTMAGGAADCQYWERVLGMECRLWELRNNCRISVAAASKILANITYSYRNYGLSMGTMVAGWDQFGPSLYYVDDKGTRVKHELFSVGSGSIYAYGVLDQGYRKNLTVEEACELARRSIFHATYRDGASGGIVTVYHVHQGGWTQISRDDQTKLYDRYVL

[8] = species on record: Homo sapiens; test: To identify inhibition of the IFN signalling (Jak-Stat) pathway via expression of an eGFP reporter gene under the control of an IFN-stimulated response element (ISRE) containing MxA promoter.; format: functional; details: 30 µM
[9] = molecular target: T4, Tyrosyl-tRNA synthetase, putative (Trypanosoma cruzi (strain CL Brener)) (UniProt Q4DSP6); test: Trypanosoma cruzi tyrosyl tRNA synthetase (TcYRS) _High Tyrosine SOP; format: functional; details: 30 µM; note: in the data most compounds retested in dose-response had high values
T4 sequence (whole entry): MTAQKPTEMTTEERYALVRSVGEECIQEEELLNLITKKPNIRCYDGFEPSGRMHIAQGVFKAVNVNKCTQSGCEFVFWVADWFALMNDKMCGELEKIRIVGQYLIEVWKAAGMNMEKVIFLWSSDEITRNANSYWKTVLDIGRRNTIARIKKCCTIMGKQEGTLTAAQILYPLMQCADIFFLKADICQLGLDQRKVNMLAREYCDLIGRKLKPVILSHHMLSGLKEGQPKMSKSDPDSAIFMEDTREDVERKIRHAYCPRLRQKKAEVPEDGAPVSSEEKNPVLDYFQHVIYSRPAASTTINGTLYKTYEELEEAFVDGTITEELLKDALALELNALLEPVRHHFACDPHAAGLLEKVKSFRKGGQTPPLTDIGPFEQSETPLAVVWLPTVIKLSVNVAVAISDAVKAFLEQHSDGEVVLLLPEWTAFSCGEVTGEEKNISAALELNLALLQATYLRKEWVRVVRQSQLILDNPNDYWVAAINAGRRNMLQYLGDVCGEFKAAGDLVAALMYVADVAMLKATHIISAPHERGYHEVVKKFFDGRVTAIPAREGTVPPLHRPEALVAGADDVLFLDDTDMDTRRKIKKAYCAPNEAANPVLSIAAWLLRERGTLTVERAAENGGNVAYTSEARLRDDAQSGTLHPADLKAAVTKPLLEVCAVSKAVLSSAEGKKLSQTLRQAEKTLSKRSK

[10] = molecular target: T4, Tyrosyl-tRNA synthetase, putative (Trypanosoma cruzi (strain CL Brener)); test: Trypanosoma cruzi tyrosyl tRNA synthetase (TcYRS) SOP; format: functional; details: 30 µM
[11] = molecular target: Chromo domain-containing protein 1 (Saccharomyces cerevisiae (strain ATCC 204508 / S288c) (Baker's yeast)) (UniProt P32657); test: ScCHD-1 Enzyme Inhibition Assay; format: functional; details: 30 µM; note: in the data most compounds retested in dose-response had high values
Sequence of Chromo domain-containing protein 1 (Saccharomyces cerevisiae (strain ATCC 204508 / S288c) (Baker's yeast)) (P32657 whole entry, the tested form may be a part): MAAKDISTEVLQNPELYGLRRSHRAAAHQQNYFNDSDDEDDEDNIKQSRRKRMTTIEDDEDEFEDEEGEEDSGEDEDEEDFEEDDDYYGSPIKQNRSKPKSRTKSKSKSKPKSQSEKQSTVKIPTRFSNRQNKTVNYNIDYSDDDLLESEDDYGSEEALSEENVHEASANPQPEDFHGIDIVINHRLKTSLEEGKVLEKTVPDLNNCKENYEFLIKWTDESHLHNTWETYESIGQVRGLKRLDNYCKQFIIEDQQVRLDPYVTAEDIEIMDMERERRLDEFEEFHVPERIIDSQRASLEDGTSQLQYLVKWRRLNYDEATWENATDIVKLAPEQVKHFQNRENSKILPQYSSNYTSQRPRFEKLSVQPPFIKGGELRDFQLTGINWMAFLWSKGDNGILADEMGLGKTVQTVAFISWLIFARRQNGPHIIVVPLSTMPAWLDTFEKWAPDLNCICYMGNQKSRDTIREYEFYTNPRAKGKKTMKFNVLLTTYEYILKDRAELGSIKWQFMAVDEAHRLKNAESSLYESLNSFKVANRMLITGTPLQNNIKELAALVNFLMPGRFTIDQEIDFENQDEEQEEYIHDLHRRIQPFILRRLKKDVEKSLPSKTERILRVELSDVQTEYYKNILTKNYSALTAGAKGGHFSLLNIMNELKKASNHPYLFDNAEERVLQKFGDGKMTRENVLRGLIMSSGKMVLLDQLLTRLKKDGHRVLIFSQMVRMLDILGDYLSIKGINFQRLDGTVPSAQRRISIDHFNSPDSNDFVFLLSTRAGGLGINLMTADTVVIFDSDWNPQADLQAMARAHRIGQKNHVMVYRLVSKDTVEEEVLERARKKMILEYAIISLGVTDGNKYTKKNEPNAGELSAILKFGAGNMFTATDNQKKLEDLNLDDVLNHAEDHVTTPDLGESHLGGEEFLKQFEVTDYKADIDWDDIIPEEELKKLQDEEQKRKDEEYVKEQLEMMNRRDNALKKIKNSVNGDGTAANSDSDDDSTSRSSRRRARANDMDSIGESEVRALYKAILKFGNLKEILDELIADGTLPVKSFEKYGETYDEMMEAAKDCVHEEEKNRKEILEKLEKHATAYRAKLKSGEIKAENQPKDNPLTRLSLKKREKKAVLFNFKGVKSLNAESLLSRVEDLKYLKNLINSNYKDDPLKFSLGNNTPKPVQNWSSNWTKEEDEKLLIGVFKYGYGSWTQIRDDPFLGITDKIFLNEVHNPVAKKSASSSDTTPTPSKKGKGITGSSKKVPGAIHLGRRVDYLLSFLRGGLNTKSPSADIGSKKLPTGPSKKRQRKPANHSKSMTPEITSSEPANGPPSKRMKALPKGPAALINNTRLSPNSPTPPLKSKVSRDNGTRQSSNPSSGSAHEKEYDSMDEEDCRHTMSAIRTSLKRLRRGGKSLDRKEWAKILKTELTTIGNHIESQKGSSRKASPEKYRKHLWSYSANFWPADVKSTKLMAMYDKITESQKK

Sequence of Sialic acid-binding Ig-like lectin 9 (Homo sapiens) (Q9Y336 whole entry): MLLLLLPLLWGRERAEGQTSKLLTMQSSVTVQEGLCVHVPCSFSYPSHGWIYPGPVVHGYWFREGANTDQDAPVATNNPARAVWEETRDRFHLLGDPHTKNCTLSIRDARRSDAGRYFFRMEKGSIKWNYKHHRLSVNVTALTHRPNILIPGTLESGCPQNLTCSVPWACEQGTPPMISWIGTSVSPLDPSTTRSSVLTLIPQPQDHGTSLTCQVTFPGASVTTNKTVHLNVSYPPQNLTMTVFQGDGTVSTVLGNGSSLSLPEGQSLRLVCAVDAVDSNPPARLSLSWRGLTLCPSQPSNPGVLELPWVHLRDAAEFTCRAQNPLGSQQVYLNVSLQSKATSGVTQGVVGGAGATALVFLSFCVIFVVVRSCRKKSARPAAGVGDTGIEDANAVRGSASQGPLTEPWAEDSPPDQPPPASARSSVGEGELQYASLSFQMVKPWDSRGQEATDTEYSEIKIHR
Sequence of Protein translocase subunit SecA (Escherichia coli (strain K12)) (P10408 whole entry): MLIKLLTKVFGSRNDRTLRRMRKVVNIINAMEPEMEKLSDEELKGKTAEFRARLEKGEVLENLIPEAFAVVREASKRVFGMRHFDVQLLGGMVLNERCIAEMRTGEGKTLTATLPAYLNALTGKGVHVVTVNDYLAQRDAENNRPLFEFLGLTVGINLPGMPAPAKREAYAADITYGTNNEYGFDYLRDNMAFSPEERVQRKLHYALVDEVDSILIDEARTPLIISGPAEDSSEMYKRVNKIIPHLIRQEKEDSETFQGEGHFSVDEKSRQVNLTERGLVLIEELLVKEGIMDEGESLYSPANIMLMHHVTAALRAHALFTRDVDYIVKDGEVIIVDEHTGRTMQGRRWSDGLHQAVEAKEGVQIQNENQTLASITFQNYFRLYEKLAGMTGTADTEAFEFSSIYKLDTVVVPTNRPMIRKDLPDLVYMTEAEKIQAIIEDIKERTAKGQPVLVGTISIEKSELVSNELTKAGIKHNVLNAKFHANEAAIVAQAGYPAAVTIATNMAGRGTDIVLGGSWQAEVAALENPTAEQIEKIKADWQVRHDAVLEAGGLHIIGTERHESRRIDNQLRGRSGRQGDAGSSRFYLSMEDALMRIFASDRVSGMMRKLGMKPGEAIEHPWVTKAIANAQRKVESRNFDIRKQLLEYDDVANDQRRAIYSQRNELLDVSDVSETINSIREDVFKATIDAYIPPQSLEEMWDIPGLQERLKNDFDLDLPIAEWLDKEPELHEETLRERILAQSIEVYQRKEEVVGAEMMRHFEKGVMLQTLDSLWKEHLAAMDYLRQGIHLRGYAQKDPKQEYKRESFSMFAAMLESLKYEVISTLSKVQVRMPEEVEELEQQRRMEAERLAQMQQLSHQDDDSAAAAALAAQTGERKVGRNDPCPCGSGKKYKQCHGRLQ

SMILES	Percent Effect [1] [%]	Percent Effect [2] [%]	Percent Effect [3] [%]	Percent Effect [4] [%]	Percent Effect [5] [%]	Percent Effect [6] [%]	Percent Effect [7] [%]	Percent Effect [8] [%]	Percent Effect [9] [%]	Percent Effect [10] [%]	Percent Effect [11] [%]
CNC(=O)Cn1cc(C#N)c(=O)c2cc(Br)ccc21	-5.47	13.3	-4.43	16.9	7.3	7.29	15.2	9.36	3.83	13.6	38.7
CC(NC1(CNC(=O)Cn2cccn2)CCOCC1)c1ccccc1 (configuration not stated)	-5.93	13.5	-3.26	21.8	6.35	3.72	9.01	-4.77	0	16.1	-5.87
CC(C)(C)C(=O)N1CCC(c2nc(O)cc(-c3ccccn3)n2)CC1	-0.499	12.2	8.91	-7.12	-0.79	-5.34	12	11.1	2.15	1.3	-8.6
Cc1cc(C)n(C2CCCN(C(=O)c3ccc(F)cc3F)C2)n1 (configuration not stated)	-11.1	-5.41	-1.04	0.0778	-3.91	-3.75	7.02	-1.41	5.94	6.1	2.92
FC(F)(F)Cn1ccnc1CN1CCOC(Cn2cccn2)C1 (configuration not stated)	-5.79	6.33	6.8	1.11	-2.36	-1.5	1.54	13.3	1.04	15.2	-6.67
Cc1ccc([C@@H]2CN(S(=O)(=O)N(C)C)C[C@H]2N(C)C)cc1	-5.32	13.5	-7.05	37	3.42	45.9	8.84	-3.64	4.3	11.1	-14.3
CCc1nc(CCNC(=O)NC2CC2)sc1C	-5.62	0	-1.43	-3.96	0	1.67	9.89	5.25	6.93	-1.22	-6.36
Cc1cc(CNC(=O)N2CCCN(Cc3ccccc3)CC2)no1	-3.91	12.7	-1.73	0.846	-5.38	-2.66	10.7	18.1	2.46	11.4	-4.24
Cn1cc(CCC(=O)N2C[C@H]3CC[C@@H]2CN(Cc2ccccc2)C3)cn1	-5.96	4.17	9.13	-7.5	-1.07	-3.53	8.77	-28.4	1.05	5.13	-1.41
CC(=O)N1CCn2c(C(=O)N(C)C)cnc2C1	-2.73	5.33	9.01	-0.782	-1.77	-3.03	1.32	5.39	3.19	6.41	-2.05
Cn1nc(CNC(=O)c2nc3ccccc3s2)c2c1CCOC2	-1.59	0	8.14	0.56	5.03	-0.645	4.18	24.8	1.06	6.41	-5.4
O=C(O)c1cc(NS(=O)(=O)c2cccc(Cl)c2F)ccc1Cl	-7.65	2.6	4.08	1.53	-5.8	-2.13	5.57	23.4	-11.7	-12.2	-3.44
CC(C)CCn1[nH]c(CNc2ccccc2)nc1=O	-2.4	2.63	4.53	4.24	-9.06	2.37	16.2	2.77	2.13	2.6	4.81
CN(C)C1CCN(C(=O)NCc2ccccc2Cn2cncn2)CC1	-2.11	10.8	-1.1	10.9	7.72	6.19	12.2	18.3	7.94	17.1	-1.22
Cc1cc(C)n(CCCNC(=O)[C@@H](C)NC(=O)OC(C)(C)C)n1	-6.34	7.89	8.18	0.0654	7.5	-4.73	13.3	5.91	3.19	10.4	-1.9
Cc1nc(CCC(=O)NC2CCC2)cc(C2CCNCC2)n1	-4.77	26.7	-4.67	-2.25	6.1	-4.43	4.67	3.41	4.25	19.2	-7.72
CCCOc1cc(C)ccc1NC(=O)NCCC(=O)N(C)C	-4.1	13.7	-1.53	-3	-3.33	4.09	20.6	10.2	6.45	15	-2.56
c1csc(N2CCCN(Cc3nc(C4CC4)no3)CC2)n1	-5.91	10.4	-4.1	9.22	-0.749	-2.49	-1.18	19	5.83	14.6	5.76
Cc1nn(C)c2c(N3CCN(C(=O)NC4CCCCC4)CC3)ncnc12	-1.64	9.33	-2.22	-3.41	-5.5	0.528	11.7	0.346	2.12	5.13	-10.1
COCC1CN(C(=O)c2ccoc2C)Cc2nccn2C1 (configuration not stated)	-6.75	0	10.2	-5.59	-6.3	0.233	2.03	12.3	-3.19	1.28	-4.85
O=S(=O)(Nc1cnn(C2CCOCC2)c1)c1ccc2c(c1)CCO2	-1.97	-2.6	-19.5	5.92	-0.296	-9.68	12	13	1.06	-1.28	-7.66
Cc1nn(C)c2c(NCc3cccnc3)nc(C3CC3)nc12	-3.37	15.6	11.8	13.7	5.61	24.8	12.8	12.8	1.07	13.6	0.869
